Measurements from PubChem BioAssay (EPA / NIEHS).
“And” between values parts separate entries of the source, which are not always exact repeats. Equal values may be shown once. More than one record can exist for a structure, and the calls need not agree. The source made the active and inactive calls. Rule for the calls: active = hit-call score of the fitted dose curve at least 0.9, where 1 is the maximum; inactive = score below 0.9.

Read-out: CD40, CD40 (gene 958)
Test: BSK_LPS_CD40: BioMAP Diversity Plus: LPS Assay for CD40 Biomarker Activity (AID 2283076)
Conditions: primary human HUVEC with PBMC; actives raise or lower the signal
Method: BSK_LPS is a cell-based, multiplexed-readout assay that uses umbilical vein endothelium and peripheral blood mononuclear cells, a human vascular primary cell co-culture, with measurements taken at 24 hours after chemical dosing in a 96-well plate.BSK_LPS_CD40 is an assay component measured in the BSK_LPS assay. It measures CD40 antibody related to regulation of gene expression using ELISA technology.Data from the assay component BSK_LPS_CD40 was analyzed into 1 assay endpoint. This assay endpoint, BSK_LPS_CD40, was analyzed with bidirectional fitting relative to DMSO as the negative control and baseline of activity. Using a type of binding reporter, gain or loss-of-signal activity can be used to understand changes in the signaling as they relate to the gene CD40. Furthermore, this assay endpoint can be referred to as a primary readout, because this assay has produced multiple assay endpoints where this one serves a signaling function. To generalize the intended target to other relatable targets, this assay endpoint is annotated to the cytokine intended target family, where the subfamily is inflammatory factor.
The levels of cell surface (or secreted, indicated by the prefix "s") biomarker endpoints were measured by ELISA. Overt cytotoxicity to cells in confluent adherent cultures (all systems other than the BT system) was assessed by measuring total protein levels using sulforhodamine B (SRB) staining in parallel cultures at the time of biomarker measurements, indicated as SRB endpoints. For proliferation assays for adherent cell types, individual cell types are cultured at sub-confluence and relative cell numbers quantified by SRB staining at time points optimized for each system (48 h: 3C and CASM3C systems; 72 h: BT and HDF3CGF systems; 96 h: SAg system). SRB was performed by staining cells with 0.1% SRB after fixation with 10% TCA and reading wells at 560 nm.Viability and proliferation of PBMC (T cells) was quantified by Alamar Blue reduction for the SAg and BT systems. For PBMC viability (referred to as PBMC Cytotoxicity within the assay endpoint names), cells were plated (75,000/well in a 96-well plate) and then chemical samples added for 1 h before addition of activators, SEB and TSST-1 (20 ng/mL final concentration each). Cells were incubated for 90 h. Then, Alamar Blue (20 uL/well) (Invitrogen, Cat DAL1100) was added for 6 h, and the plates were read with a fluorescence microplate reader at 546/580 nm (excitation/emission). For PBMC proliferation, cells were plated and activated as above but incubated for only 16 h prior to addition of Alamar Blue. Plates were read after 6 h.

Compound	outcome	AC50
COC(=O)c1ccccc1C(=O)OC	inactive	
CCCCNC(=O)n1c(NC(=O)OC)nc2ccccc21	inactive	
Cc1c(F)c(F)c(COC(=O)C2C(/C=C(\Cl)C(F)(F)F)C2(C)C)c(F)c1F (stereo not given)		13.7 µM (active)
CCOC(=O)CC(SP(=S)(OC)OC)C(=O)OCC (stereo not given)	inactive	
CO/C=C(/C(=O)OC)c1ccccc1Oc1cc(Oc2ccccc2C#N)ncn1	inactive	19.9 µM (active) and 10 µM (active) and 12.9 µM (active)
CC1COC(Cn2cncn2)(c2ccc(Oc3ccc(Cl)cc3)cc2Cl)O1 (stereo not given)		17.3 µM (active)
CNC(=O)ON=CC(C)(C)SC	inactive	
CCCC1COC(Cn2cncn2)(c2ccc(Cl)cc2Cl)O1 (stereo not given)		20 µM (active)
CCOP(=S)(OCC)SCn1c(=O)oc2cc(Cl)ccc21		16.6 µM (active)
Oc1ccccc1-c1ccccc1	inactive	
CCOc1cc(Oc2ccc(C(F)(F)F)cc2Cl)ccc1[N+](=O)[O-]	inactive	
CS/C(C)=N/OC(=O)N(C)SN(C)C(=O)O/N=C(\C)SC		15.8 µM (active)
CNC(=S)S		15.7 µM (active)
COc1nc(NC(C)C)nc(NC(C)C)n1	inactive	
CC(C)C1(C)N=C(c2nc3ccccc3cc2C(=O)O)NC1=O (stereo not given)	inactive	
CCCCOC(=O)c1ccccc1C(=O)OCCCC	inactive	
CCON=C(CC)C1=C(O)CC(c2c(C)cc(C)cc2C)CC1=O (stereo not given)	inactive	
CC(C)Oc1cc(-n2nc(C(C)(C)C)oc2=O)c(Cl)cc1Cl		14.8 µM (active)
N#Cc1nn(-c2c(Cl)cc(C(F)(F)F)cc2Cl)c(N)c1S(=O)C(F)(F)F (stereo not given)		14.9 µM (active)

Compound	outcome	AC50
COc1cnc(OC)n2nc(NS(=O)(=O)c3c(OCC(F)F)cccc3C(F)(F)F)nc12	inactive	
Fc1ccc(Oc2ccnc3cc(Cl)cc(Cl)c23)cc1		22.8 µM (active)
C#CCOS(=O)OC1CCCCC1Oc1ccc(C(C)(C)C)cc1 (stereo not given)		6.59 µM (active)
CON(C)C(=O)Nc1ccc(Cl)c(Cl)c1	inactive	
C=CC1(C)OC(=O)N(c2cc(Cl)cc(Cl)c2)C1=O (stereo not given)	inactive	
C=CCC1=C(C)C(OC(=O)C2C(C=C(C)C)C2(C)C)CC1=O (stereo not given)	inactive	24.2 µM (active) and 21 µM (active) and 27.6 µM (active)
O=C(Nc1ccccc1)Nc1ccnc(Cl)c1	inactive	
CCCCC(CC)COC(=O)c1ccccc1C(=O)OCC(CC)CCCC (stereo not given)	inactive	
COC(=O)N(OC)c1ccccc1COc1ccn(-c2ccc(Cl)cc2)n1		20 µM (active)
CCOC(=O)C(Cl)Cc1cc(-n2nc(C)n(C(F)F)c2=O)c(F)cc1Cl (stereo not given)	inactive	
COP(=S)(OC)Oc1nc(Cl)c(Cl)cc1Cl	inactive	
CN(C)C(=S)SSC(=S)N(C)C		24.7 µM (active)
O=C(O)COc1nc(Cl)c(Cl)cc1Cl	inactive	
COC(=O)C=C(C)OP(=O)(OC)OC	inactive	
N#CC(CCc1ccc(Cl)cc1)(Cn1cncn1)c1ccccc1 (stereo not given)	inactive	
COc1nc(C)nc(NC(=O)NS(=O)(=O)c2ccccc2Cl)n1	inactive	
CCc1nn(C)c(C(=O)NCc2ccc(C(C)(C)C)cc2)c1Cl		24.3 µM (active)
CCNc1nc(Cl)nc(NC(C)C)n1	inactive	
CC(Oc1ccc(Cl)cc1Cl)C(=O)O (stereo not given)	inactive	
